Assay results reported in PubChem BioAssay (NCI).
This is part of a sample that, as a whole, favours compounds with a hit. Of some 83,000 tested, about 20% had one in any assay.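 Negative percent growth values reflect cell death: -40 means 40% of the cells present at the start died, and -100 means all died.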 A number with no mark means an inactive call. Activity calls are given as the source filed them. How the source made its calls: active means growth percent below 10; inactive means the rest.

The molecules below were run on NCI-H23 lung (assay: NCI-60 one-dose screen, 48 h (100 = growth as untreated, 0 = no growth, -100 = all killed)). Conditions: 10 µM unless noted.
In the case of `COc1cc2c3c(c1)nc(C)n3CCC2`, the growth is reported as 98.4%.
Work on `Cc1sc2c(c1C)c(=O)nc1c(-c3nc4ccccc4s3)n[nH]n12` yielded a growth of 88.7%.
In the case of `COc1cc2c(cc1OCCCCCN1CCN(c3ncnc4ccccc34)CC1)N=CC1CCCN1C2=O` (centres undefined), the growth is reported as 3.3% (active).
With `COc1cc2c(cc1OCCCCN1CCN(CC(=O)Nc3ccc(Cl)cc3C(=O)c3ccccc3Cl)CC1)N=CC1CCCN1C2=O` (centres undefined) the growth was -14% (active).
`CCOC(=O)C1=C(C)NC(=O)NC1c1cc(=O)oc2ccc(C)cc12` (centres undefined) was tested, and the growth was 96.9%.
Molecule `COc1ccc2nc3cc(Cl)ccc3c(Nc3ccc(N(C)C)cc3)c2c1` has a growth of 91.9%.
Molecule `C[C@@H](C[C@H](CCO)c1cc(C(F)(F)F)cc(C(F)(F)F)c1)c1ccc2ccccc2c1` has a growth of 85.3%.
For `COc1ccc2c(CCCc3ccc(Cl)cc3Cl)c3[n+](cc2c1OC)CCc1cc2c(cc1-3)OCO2`, the growth was -12.2% (active).
For `COc1cc2c(cc1OCCCCCCN1CCN(c3ncnc4ccccc34)CC1)N=CC1CCCN1C2=O` (centres undefined), the growth was -26.1% (active).
With `c1cc[n+](Cc2c3ccccc3cc3c2ccc2ccccc23)cc1` the growth was 16.9%.
`CC(C)[C@@H]1CC[C@]2(CO2)[C@@H]2C(=O)OCC(C(=O)O)=C[C@H]21` was tested, and the growth was -18.4% (active).
`N#Cc1c(NC(=O)c2cccs2)[n+]([O-])c2ccc(F)cc2[n+]1[O-]` was tested, and the growth was 98.5%.
Molecule `CC(CCCC(=O)O)c1ccoc1` (centres undefined) has a growth of 97.7%.
In the case of `CCCCCCCC(=O)SCC/C=C/[C@@H]1CC(=O)NCc2nc(co2)C2=N[C@@](C)(CS2)C(=O)N[C@@H](C(C)C)C(=O)O1`, the growth is reported as -2.47% (active).
In the case of `Nc1c(C(=O)c2ccccc2)sc2nc(-c3cccs3)ccc12`, the growth is reported as 36.8%.
In the case of `COc1ccc2c(CCCCC(c3ccccc3)c3ccccc3)c3[n+](cc2c1OC)CCc1cc2c(cc1-3)OCO2`, the growth is reported as -66.5% (active).
With `CC(C)(C)C(=O)OCOP(=O)(OCOC(=O)C(C)(C)C)C1CCCN(OC(=O)c2ccccc2)C1=O` (centres undefined) the growth was 16.8%.
Molecule `O=C(Cc1ccccc1)Nc1nnc(NC2CCN(c3nnc(NC(=O)Cc4ccccc4)s3)CC2)s1` has a growth of 96.1%.
With `CCCCCCC1(/C=N/NC(N)=O)NC(=O)NC1=O` (centres undefined) the growth was 94%.
`CC(N)C(Cc1ccc(Cl)cc1)c1ccc(Cl)cc1` (centres undefined) showed a growth of 92.8%.
For `CC(C)[C@@H](C)/C=C/[C@@H](C)[C@H]1CCC2=C3C=CC4=CC(=O)CC[C@]4(C)[C@H]3CC[C@@]21C`, the growth was 96%.
`CCOC(=O)C1=C(C)N=C2Sc3cc(OC(F)(F)F)ccc3N2[C@H]1c1ccccn1` showed a growth of 48.8%.
Molecule `COC(=O)[C@]12CC[C@@H](C)[C@H](C)[C@@H]1C1=CC[C@@H]3[C@@]4(C)C(c5cnco5)=C[C@@](C)(CO)C4=CC[C@@]3(C)[C@]1(C)CC2` has a growth of 47.8%.
For `C=C1C(=O)O[C@H]2[C@H]1CC/C(Cn1cc(-c3cc(C)c(C)cc3C)nn1)=C\CC[C@@]1(C)O[C@@H]21`, the growth was -61.3% (active).
With `C=C1C(=O)O[C@H]2[C@H]1CC/C(CNC(=O)c1cc3cc(OC)ccc3[nH]1)=C\CC[C@@]1(C)O[C@@H]21` the growth was -54.8% (active).
`C=CCC(=O)N[C@H](/C=C/C(=O)O)Cc1ccc(-c2cc(Cl)cc(Cl)c2)cc1` showed a growth of 92.7%.
`NN1C(=O)CSC1=S` was tested, and the growth was 97.5%.
Molecule `CC(=O)C(C(C)=O)C(c1ccccc1)C(C(C)=O)C(C)=O` has a growth of 98.6%.
`COc1cc(NCCN(CC(C)C)CC(C)C)c2ncc(C)cc2c1` was tested, and the growth was 42%.
In the case of `COc1ccc2c(CCC(c3ccccc3)c3ccccc3)c3[n+](cc2c1OC)CCc1cc2c(cc1-3)OCO2`, the growth is reported as 0.765% (active).
For `O=C1CC(c2ccc3c(c2)OCO3)c2ncn(-c3ccc(Cl)cc3)c2N1` (centres undefined), the growth was 41%.
Work on `Clc1nc(Cl)c2ncn(CC#CCn3cnc4c(Cl)nc(Cl)nc43)c2n1` yielded a growth of 38.6%.
`COc1ccc(C2CC(=O)c3c(O)c(OC)c(OC)c(OC)c3O2)c(O)c1` (centres undefined) was tested, and the growth was 27.5%.
`C[N+](C)(CCOC(c1ccccc1)c1ccccc1)CC(=O)OCc1ccccc1` showed a growth of 101%.
With `Nc1c2c(c(O)c3c1=C(CO)C=N3)=NCCS2` the growth was -43.9% (active).
With `Cc1cccc(NC(=O)[C@@H]2c3ccccc3C(=O)N(c3ccc(Cl)cc3)[C@H]2c2ccc(Cl)cc2)n1` the growth was 57.9%.
`CC(N)C(Cc1ccccc1)c1ccc(Cl)cc1` (centres undefined) showed a growth of 92.5%.
Work on `C=CCCCC(=O)CCC(=O)OCC1O[C@@H](O[C@@H]2C(O)[C@@H](OC(C)=O)C(C)O[C@H]2O[C@H](CC=C)CCCCC)C(O)[C@@H](OC(=O)/C(C)=C/C)[C@@H]1OC(=O)/C=C/c1ccccc1` (some centres undefined) yielded a growth of 35.3%.
With `COc1ccc2c(c1OC)C(=O)O[C@@H]2[C@H]1c2c(c(C#CC#Cc3ccc(F)c(F)c3)c3c(c2OC)OCO3)CCN1C` the growth was 90.3%.
